This passage reports binding signal results from publication PMC11006913.

Test in all cases: PBM; 200 nM protein, PBS
Common to all, as to conditions: dsDNA, one strand shown

The target in experiment [1] is T1, NKX2-4 (Homo sapiens, UniProt Q9H2Z4 175-261, P217L).
T1 sequence: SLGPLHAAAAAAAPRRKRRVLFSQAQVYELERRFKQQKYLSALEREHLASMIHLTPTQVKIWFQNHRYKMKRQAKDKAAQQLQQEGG

In experiment [2] the target is T2, NKX2-4 (Homo sapiens, UniProt Q9H2Z4 175-261, T231S).
T2 sequence: T1 sequence with L43P, T57S

The target in experiment [3] is T3, NKX2-4 (Homo sapiens, UniProt Q9H2Z4 175-261).
T3 sequence: T1 sequence with L43P

Experiment [4] deals with T4, NKX2-4 (Homo sapiens, UniProt Q9H2Z4 175-261, R246Q).
T4 sequence: T1 sequence with L43P, R72Q

Residue numbers refer to the chain shown, from its start.

For ACTCTTAT, the binding signal was 12.2 upbm affinity estimate (log intensity, higher = more binding, comparable within an allelic series) in the experiment with NKX2-4 [1]; 12.5 upbm affinity estimate (log intensity, higher = more binding, comparable within an allelic series) in the experiment with NKX2-4 [2]; 12.1 upbm affinity estimate (log intensity, higher = more binding, comparable within an allelic series) with NKX2-4 [3]; 12.5 upbm affinity estimate (log intensity, higher = more binding, comparable within an allelic series) with NKX2-4 [4].

On to CTGCGCAG, for which the binding signal was 9.75 upbm affinity estimate (log intensity, higher = more binding, comparable within an allelic series) with NKX2-4 [1]; 9.81 upbm affinity estimate (log intensity, higher = more binding, comparable within an allelic series) with NKX2-4 [2]; 9.75 upbm affinity estimate (log intensity, higher = more binding, comparable within an allelic series) with NKX2-4 [3]; 9.93 upbm affinity estimate (log intensity, higher = more binding, comparable within an allelic series) with NKX2-4 [4].

As for ACGAGTAT, the binding signal with NKX2-4 [1] is 11.5 upbm affinity estimate (log intensity, higher = more binding, comparable within an allelic series); with NKX2-4 [2], 11.7 upbm affinity estimate (log intensity, higher = more binding, comparable within an allelic series); with NKX2-4 [3], 11.4 upbm affinity estimate (log intensity, higher = more binding, comparable within an allelic series); with NKX2-4 [4] it was 11.6 upbm affinity estimate (log intensity, higher = more binding, comparable within an allelic series).

For GCACTCGA, the binding signal in the experiment with NKX2-4 [1] was 12.5 upbm affinity estimate (log intensity, higher = more binding, comparable within an allelic series); in the experiment with NKX2-4 [2] it was 13 upbm affinity estimate (log intensity, higher = more binding, comparable within an allelic series); with NKX2-4 [3], 12.5 upbm affinity estimate (log intensity, higher = more binding, comparable within an allelic series); with NKX2-4 [4], 13.1 upbm affinity estimate (log intensity, higher = more binding, comparable within an allelic series).

Regarding AGGCGGGC, the binding signal is 9.12 upbm affinity estimate (log intensity, higher = more binding, comparable within an allelic series) with NKX2-4 [1]; 8.97 upbm affinity estimate (log intensity, higher = more binding, comparable within an allelic series) in the experiment with NKX2-4 [2]; 9.16 upbm affinity estimate (log intensity, higher = more binding, comparable within an allelic series) with NKX2-4 [3]; 9.08 upbm affinity estimate (log intensity, higher = more binding, comparable within an allelic series) with NKX2-4 [4].

As to AAAGTACT, the binding signal in the experiment with NKX2-4 [1] was 12.4 upbm affinity estimate (log intensity, higher = more binding, comparable within an allelic series); with NKX2-4 [2], 12.8 upbm affinity estimate (log intensity, higher = more binding, comparable within an allelic series); in the experiment with NKX2-4 [3], 12.3 upbm affinity estimate (log intensity, higher = more binding, comparable within an allelic series); with NKX2-4 [4], 12.8 upbm affinity estimate (log intensity, higher = more binding, comparable within an allelic series).

Turning to CACTTTGA, the binding signal is 11.7 upbm affinity estimate (log intensity, higher = more binding, comparable within an allelic series) with NKX2-4 [1]; 12 upbm affinity estimate (log intensity, higher = more binding, comparable within an allelic series) in the experiment with NKX2-4 [2]; 11.6 upbm affinity estimate (log intensity, higher = more binding, comparable within an allelic series) in the experiment with NKX2-4 [3]; 12 upbm affinity estimate (log intensity, higher = more binding, comparable within an allelic series) in the experiment with NKX2-4 [4].

For AAAATGCG, the binding signal is 9.82 upbm affinity estimate (log intensity, higher = more binding, comparable within an allelic series) in the experiment with NKX2-4 [1]; 9.83 upbm affinity estimate (log intensity, higher = more binding, comparable within an allelic series) with NKX2-4 [2]; 9.74 upbm affinity estimate (log intensity, higher = more binding, comparable within an allelic series) in the experiment with NKX2-4 [3]; 9.92 upbm affinity estimate (log intensity, higher = more binding, comparable within an allelic series) with NKX2-4 [4].

Turning to CTCGAGTA, the binding signal is 12.3 upbm affinity estimate (log intensity, higher = more binding, comparable within an allelic series) in the experiment with NKX2-4 [1]; 12.6 upbm affinity estimate (log intensity, higher = more binding, comparable within an allelic series) with NKX2-4 [2]; 12.1 upbm affinity estimate (log intensity, higher = more binding, comparable within an allelic series) with NKX2-4 [3]; 12.6 upbm affinity estimate (log intensity, higher = more binding, comparable within an allelic series) with NKX2-4 [4].

Regarding ACGCAGTG, the binding signal was 9.7 upbm affinity estimate (log intensity, higher = more binding, comparable within an allelic series) in the experiment with NKX2-4 [1]; 9.67 upbm affinity estimate (log intensity, higher = more binding, comparable within an allelic series) with NKX2-4 [2]; 9.6 upbm affinity estimate (log intensity, higher = more binding, comparable within an allelic series) in the experiment with NKX2-4 [3]; 9.5 upbm affinity estimate (log intensity, higher = more binding, comparable within an allelic series) with NKX2-4 [4].

Consider CTCTTGAA, for which the binding signal with NKX2-4 [1] was 12.5 upbm affinity estimate (log intensity, higher = more binding, comparable within an allelic series); with NKX2-4 [2], 12.8 upbm affinity estimate (log intensity, higher = more binding, comparable within an allelic series); in the experiment with NKX2-4 [3], 12.3 upbm affinity estimate (log intensity, higher = more binding, comparable within an allelic series); in the experiment with NKX2-4 [4], 13 upbm affinity estimate (log intensity, higher = more binding, comparable within an allelic series).

For the sequence GCGAGCCA, the binding signal in the experiment with NKX2-4 [1] is 9.74 upbm affinity estimate (log intensity, higher = more binding, comparable within an allelic series); with NKX2-4 [2], 9.69 upbm affinity estimate (log intensity, higher = more binding, comparable within an allelic series); in the experiment with NKX2-4 [3], 9.69 upbm affinity estimate (log intensity, higher = more binding, comparable within an allelic series); with NKX2-4 [4], 9.76 upbm affinity estimate (log intensity, higher = more binding, comparable within an allelic series).

As for ACCTGGGC, the binding signal with NKX2-4 [1] is 9.66 upbm affinity estimate (log intensity, higher = more binding, comparable within an allelic series); in the experiment with NKX2-4 [2], 9.68 upbm affinity estimate (log intensity, higher = more binding, comparable within an allelic series); in the experiment with NKX2-4 [3] it was 9.7 upbm affinity estimate (log intensity, higher = more binding, comparable within an allelic series); with NKX2-4 [4], 9.78 upbm affinity estimate (log intensity, higher = more binding, comparable within an allelic series).

Take ATACTTCA: the binding signal in the experiment with NKX2-4 [1] was 12.4 upbm affinity estimate (log intensity, higher = more binding, comparable within an allelic series); with NKX2-4 [2] it was 12.8 upbm affinity estimate (log intensity, higher = more binding, comparable within an allelic series); with NKX2-4 [3], 12.3 upbm affinity estimate (log intensity, higher = more binding, comparable within an allelic series); with NKX2-4 [4], 12.8 upbm affinity estimate (log intensity, higher = more binding, comparable within an allelic series).

GCGCGACA: the binding signal was 9.99 upbm affinity estimate (log intensity, higher = more binding, comparable within an allelic series) with NKX2-4 [1]; 10 upbm affinity estimate (log intensity, higher = more binding, comparable within an allelic series) in the experiment with NKX2-4 [2]; 10 upbm affinity estimate (log intensity, higher = more binding, comparable within an allelic series) in the experiment with NKX2-4 [3]; 10.1 upbm affinity estimate (log intensity, higher = more binding, comparable within an allelic series) with NKX2-4 [4].
